# Measurements as given in PubChem BioAssay (EPA / NIEHS).
# Records with an inconclusive call do not appear. Activity calls are given as the source filed them. The calls were made as follows: active = hit-call score of the fitted dose curve at least 0.9, where 1 is the maximum; inconclusive = response in the unintended direction; inactive = score below 0.9.
# Tests used:
# [1] = target: GAL4 Transcription Factor (Internal Marker), GAL4 (gene 855828) (UniProt P04386); assay: ATG_GAL4_XSP1: Attagene TRANS-FACTORIAL Multi-Species (XSP1) HepG2 Assay for GAL4 Transcription Factor (Internal Marker) (AID 2283789)
# Outline: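 HepG2 cells transiently transfected with multiplexed GAL4-UAS reporter units were exposed for 24 h with 3 nM 6-alpha-fluorotestosterone present. Reporter mRNA was quantified by RT-PCR, FAM labelling, HpaI digestion and capillary electrophoresis; background-control readout, gain-of-signal versus DMSO.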
# [2] = ATG_M_19_XSP1: Attagene TRANS-FACTORIAL Multi-Species (XSP1) HepG2 Assay for M19 Transcription Factor (Internal Marker) (AID 2283798)
# Outline: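 HepG2 cells transiently transfected with multiplexed GAL4-UAS reporter units, dosed 24 h with 3 nM 6-alpha-fluorotestosterone present for partial AR stimulation. Reporter mRNA measured by RT-PCR with capillary electrophoresis; gain-of-signal fitted relative to DMSO.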
# [3] = ATG_M_32_XSP1: Attagene TRANS-FACTORIAL Multi-Species (XSP1) HepG2 Assay for M32 Transcription Factor (Internal Marker) (AID 2283799)
# Outline: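 HepG2 cells transiently transfected with multi-species TRANS reporter units, dosed 24 h with 3 nM 6-alpha-fluorotestosterone present. Internal-marker reporter mRNA quantified by RT-PCR and capillary electrophoresis; positive-direction fit versus DMSO.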
# [4] = target: Peroxisome proliferator-activated receptor gamma (Homo sapiens) (UniProt P37231); assay: ATG_hPPARg_XSP1: Attagene TRANS-FACTORIAL Multi-Species (XSP1) HepG2 Assay for human Peroxisome Proliferator-activated Receptor gamma (PPARg) (AID 2283800)
# Outline: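 HepG2 cells transiently transfected with GAL4-UAS reporter units carrying chimeric NR-Gal4 proteins; 3 nM 6-alpha-fluorotestosterone present. After 24 h dosing, reporter mRNA quantified by RT-PCR and capillary electrophoresis; gain of signal relative to DMSO.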
# [5] = system: zebrafish Peroxisome Proliferator-activated Receptor gamma (PPARg), gene 557037; assay: ATG_zfPPARg_XSP1: Attagene TRANS-FACTORIAL Multi-Species (XSP1) HepG2 Assay for zebrafish Peroxisome Proliferator-activated Receptor gamma (PPARg) (AID 2283801)
# Outline: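 HepG2 cells transiently transfected with GAL4-UAS reporter units including a zebrafish PPARg–GAL4 chimera, dosed 24 h with 3 nM 6-alpha-fluorotestosterone present. Reporter mRNA quantified by RT-PCR, FAM labelling, HpaI digestion and capillary electrophoresis; induction versus DMSO.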
# [6] = target: mouse Peroxisome Proliferator-activated Receptor gamma (PPARg), Pparg (gene 19016) (UniProt P37238); assay: ATG_mPPARg_XSP1: Attagene TRANS-FACTORIAL Multi-Species (XSP1) HepG2 Assay for mouse Peroxisome Proliferator-activated Receptor gamma (PPARg) (AID 2283802)
# Outline: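 HepG2 cells transiently transfected with GAL4-UAS reporter units driven by mouse PPARg–GAL4 chimera; 3 nM 6-alpha-fluorotestosterone present. After 24 h dosing, reporter mRNA quantified by RT-PCR, fluorescent labelling and capillary electrophoresis; gain of signal versus DMSO.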
# [7] = target: Nuclear receptor subfamily 1 group I member 2 (Mus musculus) (UniProt O54915); assay: ATG_mPXR_XSP1: Attagene TRANS-FACTORIAL Multi-Species (XSP1) HepG2 Assay for mouse Pregnane X Receptor (PXR) (AID 2283803)
# Outline: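 Transiently transfected HepG2 cells expressing a receptor-Gal4 chimera drive a GAL4-UAS reporter; 3 nM 6-alpha-fluorotestosterone included. Reporter mRNA read 24 h post-dose by RT-PCR and capillary electrophoresis; gain of signal relative to DMSO.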
# [8] = target: frog Thyroid hormone Receptor alpha (TRa), thra-a (gene 397942) (UniProt P15204); assay: ATG_frTRa_XSP1: Attagene TRANS-FACTORIAL Multi-Species (XSP1) HepG2 Assay for frog Thyroid hormone Receptor alpha (TRa) (AID 2283804)
# Outline: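 HepG2 cells transiently transfected with frog TRa-GAL4 chimeric reporter units, dosed 24 hr with 3 nM 6-alpha-fluorotestosterone present; reporter mRNA quantified by RT-PCR, fluorescent labelling and capillary electrophoresis, gain of signal versus DMSO.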
# [9] = system: turtle Thyroid Hormone Receptor, alpha (TRa), gene 101949057; assay: ATG_trTRa_XSP1: Attagene TRANS-FACTORIAL Multi-Species (XSP1) HepG2 Assay for turtle Thyroid Hormone Receptor, alpha (TRa) (AID 2283806)
# Outline: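 HepG2 cells transiently transfected with GAL4-UAS reporter units and chimeric receptor-Gal4 constructs, with 3 nM 6-alpha-fluorotestosterone present. Reporter mRNA was quantified 24 h after dosing by RT-PCR, 6-FAM labelling and capillary electrophoresis; gain of signal versus DMSO.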
# [10] = target: zebrafish Thyroid Hormone Receptor beta (TRb), thrb (gene 30607) (UniProt Q9PVE4); assay: ATG_zfTRb_XSP1: Attagene TRANS-FACTORIAL Multi-Species (XSP1) HepG2 Assay for zebrafish Thyroid Hormone Receptor beta (TRb) (AID 2283809)
# Outline: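 HepG2 cells transiently transfected with multiplexed GAL4-UAS reporter units expressing chimeric zebrafish TRb–Gal4. Dosed 24 h with 3 nM 6-alpha-fluorotestosterone present; reporter mRNA measured by RT-PCR, HpaI digestion and capillary electrophoresis; gain of signal versus DMSO.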
# [11] = ATG_XTT_Cytotoxicity_XSP1: Cytotoxicity Assessment in the Attagene TRANS-FACTORIAL Multi-Species (XSP1) HepG2 Assay (AID 2283810)
# Outline: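 XTT viability readout taken at 24 hours post-dosing in HepG2 liver cells co-treated with 3 nM 6-alpha-fluorotestosterone. Signal loss relative to DMSO controls reflects cytotoxicity.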
# [12] = target: Estrogen receptor beta (Homo sapiens) (UniProt Q92731); assay: ATG_hERb_XSP2: Attagene TRANS-FACTORIAL Multi-Species (XSP2) HepG2 Assay for human Estrogen Receptor (ERb) (AID 2283813);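 also: actives raise reporter mRNA above DMSO so AC50 reflects agonist induction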
# Outline: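 HepG2 cells transiently transfected with GAL4-UAS reporter units and chimeric human ERb-Gal4, 24 h exposure. Reporter mRNA quantified by RT-PCR with FAM labelling, HpaI digestion and capillary electrophoresis; gain of signal versus DMSO.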
# [13] = target: GAL4 Transcription Factor (Internal Marker), GAL4 (gene 855828) (UniProt P04386); assay: ATG_GAL4_XSP2: Attagene TRANS-FACTORIAL Multi-Species (XSP2) HepG2 Assay for GAL4 Transcription Factor (Internal Marker) (AID 2283814);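 also: GAL4 reporter mRNA background control in MRTU transfected cells not a receptor target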
# Outline: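 HepG2 cells transiently transfected with GAL4-UAS reporter units, stimulated with 3 nM 6-alpha-fluorotestosterone plus 1.5 nM norgestrel, dosed 24 h. Reporter mRNA by RT-PCR/capillary electrophoresis; gain-of-signal fit versus DMSO, background control.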
# GAL4 Transcription Factor (Internal Marker), GAL4 (gene 855828), sequence (P04386 whole entry, looked up, the tested form may be a part): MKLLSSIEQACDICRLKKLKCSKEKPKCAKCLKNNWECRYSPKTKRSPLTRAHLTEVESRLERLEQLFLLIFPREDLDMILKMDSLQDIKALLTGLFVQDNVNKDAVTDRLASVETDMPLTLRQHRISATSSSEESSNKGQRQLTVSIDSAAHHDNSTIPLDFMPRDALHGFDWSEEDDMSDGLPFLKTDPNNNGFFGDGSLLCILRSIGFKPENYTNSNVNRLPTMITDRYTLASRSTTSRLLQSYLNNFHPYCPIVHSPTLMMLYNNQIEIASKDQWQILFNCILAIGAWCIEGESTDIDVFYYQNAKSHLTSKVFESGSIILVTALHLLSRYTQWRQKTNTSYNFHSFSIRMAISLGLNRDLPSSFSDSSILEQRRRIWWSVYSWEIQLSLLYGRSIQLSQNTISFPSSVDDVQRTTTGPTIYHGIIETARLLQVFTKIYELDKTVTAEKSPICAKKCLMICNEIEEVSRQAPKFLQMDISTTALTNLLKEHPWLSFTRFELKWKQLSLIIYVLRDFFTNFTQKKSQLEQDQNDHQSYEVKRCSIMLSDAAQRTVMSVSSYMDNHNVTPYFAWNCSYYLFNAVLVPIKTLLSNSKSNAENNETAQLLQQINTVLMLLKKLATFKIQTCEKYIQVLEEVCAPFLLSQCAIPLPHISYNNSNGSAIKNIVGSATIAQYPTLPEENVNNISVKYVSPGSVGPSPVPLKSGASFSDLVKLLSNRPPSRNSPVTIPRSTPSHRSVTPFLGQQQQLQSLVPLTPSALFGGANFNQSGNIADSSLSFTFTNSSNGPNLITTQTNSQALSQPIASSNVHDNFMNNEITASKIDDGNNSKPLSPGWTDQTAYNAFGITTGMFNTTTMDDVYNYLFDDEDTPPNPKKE
# Estrogen receptor beta (Homo sapiens), sequence (Q92731 whole entry, looked up, the tested form may be a part): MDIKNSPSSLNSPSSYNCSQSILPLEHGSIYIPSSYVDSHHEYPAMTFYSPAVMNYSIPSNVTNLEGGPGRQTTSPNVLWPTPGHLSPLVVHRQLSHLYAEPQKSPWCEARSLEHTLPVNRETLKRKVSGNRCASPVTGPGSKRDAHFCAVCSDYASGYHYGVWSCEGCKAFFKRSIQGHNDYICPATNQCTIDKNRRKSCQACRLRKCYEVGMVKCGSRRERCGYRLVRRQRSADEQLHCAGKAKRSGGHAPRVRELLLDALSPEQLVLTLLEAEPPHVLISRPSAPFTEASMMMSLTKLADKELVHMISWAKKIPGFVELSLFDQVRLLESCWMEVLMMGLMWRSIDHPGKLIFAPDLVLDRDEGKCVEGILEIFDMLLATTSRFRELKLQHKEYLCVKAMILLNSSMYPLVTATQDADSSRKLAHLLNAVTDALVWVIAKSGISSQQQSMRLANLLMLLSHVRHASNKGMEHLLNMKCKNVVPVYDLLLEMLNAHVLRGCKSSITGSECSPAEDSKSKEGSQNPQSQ
# Peroxisome proliferator-activated receptor gamma (Homo sapiens), sequence (P37231 whole entry, looked up, the tested form may be a part): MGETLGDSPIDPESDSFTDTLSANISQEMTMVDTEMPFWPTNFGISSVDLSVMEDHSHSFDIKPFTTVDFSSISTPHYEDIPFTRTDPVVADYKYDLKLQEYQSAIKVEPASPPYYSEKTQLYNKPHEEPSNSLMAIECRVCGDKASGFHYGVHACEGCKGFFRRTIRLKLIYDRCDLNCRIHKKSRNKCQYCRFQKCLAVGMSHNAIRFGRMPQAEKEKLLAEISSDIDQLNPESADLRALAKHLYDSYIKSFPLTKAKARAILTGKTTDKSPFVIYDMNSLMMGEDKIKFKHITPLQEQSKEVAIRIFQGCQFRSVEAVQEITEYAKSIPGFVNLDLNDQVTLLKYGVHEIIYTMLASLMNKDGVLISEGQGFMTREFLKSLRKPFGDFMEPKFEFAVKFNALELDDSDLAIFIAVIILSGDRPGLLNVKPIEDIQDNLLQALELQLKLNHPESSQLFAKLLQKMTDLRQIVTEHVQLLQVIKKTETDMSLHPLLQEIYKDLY
# frog Thyroid hormone Receptor alpha (TRa), thra-a (gene 397942), sequence (P15204 whole entry, looked up, the tested form may be a part): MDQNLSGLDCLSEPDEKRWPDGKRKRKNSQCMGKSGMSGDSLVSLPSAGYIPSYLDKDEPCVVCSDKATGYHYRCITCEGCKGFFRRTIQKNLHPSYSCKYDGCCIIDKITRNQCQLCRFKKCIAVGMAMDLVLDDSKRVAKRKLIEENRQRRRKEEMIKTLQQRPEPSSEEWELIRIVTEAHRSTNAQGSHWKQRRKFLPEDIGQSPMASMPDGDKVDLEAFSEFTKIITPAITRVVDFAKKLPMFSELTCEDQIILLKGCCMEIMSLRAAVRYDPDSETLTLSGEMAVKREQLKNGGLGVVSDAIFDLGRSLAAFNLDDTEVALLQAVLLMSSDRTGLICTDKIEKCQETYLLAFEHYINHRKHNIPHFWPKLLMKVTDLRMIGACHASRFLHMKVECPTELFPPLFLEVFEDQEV
# zebrafish Thyroid Hormone Receptor beta (TRb), thrb (gene 30607), sequence (Q9PVE4 whole entry, looked up, the tested form may be a part): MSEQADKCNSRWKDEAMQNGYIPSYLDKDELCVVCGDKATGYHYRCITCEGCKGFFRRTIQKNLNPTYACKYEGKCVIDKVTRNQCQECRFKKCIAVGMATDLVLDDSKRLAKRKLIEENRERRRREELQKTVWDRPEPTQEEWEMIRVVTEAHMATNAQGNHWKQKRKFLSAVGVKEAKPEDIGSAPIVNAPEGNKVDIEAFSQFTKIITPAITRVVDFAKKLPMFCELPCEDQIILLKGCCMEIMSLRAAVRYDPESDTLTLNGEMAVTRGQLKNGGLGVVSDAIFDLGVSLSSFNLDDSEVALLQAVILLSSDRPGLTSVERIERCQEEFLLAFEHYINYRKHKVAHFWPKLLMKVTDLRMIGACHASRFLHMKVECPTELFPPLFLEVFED
# Nuclear receptor subfamily 1 group I member 2 (Mus musculus), sequence (O54915 whole entry, looked up, the tested form may be a part): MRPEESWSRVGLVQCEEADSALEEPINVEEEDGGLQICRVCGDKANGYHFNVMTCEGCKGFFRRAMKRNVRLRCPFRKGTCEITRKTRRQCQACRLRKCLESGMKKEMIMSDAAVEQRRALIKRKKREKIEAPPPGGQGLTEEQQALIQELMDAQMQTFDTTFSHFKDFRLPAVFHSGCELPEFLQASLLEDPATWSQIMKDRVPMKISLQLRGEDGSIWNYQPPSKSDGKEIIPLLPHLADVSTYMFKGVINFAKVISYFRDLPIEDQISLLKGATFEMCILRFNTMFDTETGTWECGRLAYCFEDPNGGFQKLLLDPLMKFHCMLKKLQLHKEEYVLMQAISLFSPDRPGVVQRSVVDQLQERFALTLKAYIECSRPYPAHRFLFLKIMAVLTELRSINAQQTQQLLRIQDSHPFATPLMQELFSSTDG
# mouse Peroxisome Proliferator-activated Receptor gamma (PPARg), Pparg (gene 19016), sequence (P37238 whole entry, looked up, the tested form may be a part): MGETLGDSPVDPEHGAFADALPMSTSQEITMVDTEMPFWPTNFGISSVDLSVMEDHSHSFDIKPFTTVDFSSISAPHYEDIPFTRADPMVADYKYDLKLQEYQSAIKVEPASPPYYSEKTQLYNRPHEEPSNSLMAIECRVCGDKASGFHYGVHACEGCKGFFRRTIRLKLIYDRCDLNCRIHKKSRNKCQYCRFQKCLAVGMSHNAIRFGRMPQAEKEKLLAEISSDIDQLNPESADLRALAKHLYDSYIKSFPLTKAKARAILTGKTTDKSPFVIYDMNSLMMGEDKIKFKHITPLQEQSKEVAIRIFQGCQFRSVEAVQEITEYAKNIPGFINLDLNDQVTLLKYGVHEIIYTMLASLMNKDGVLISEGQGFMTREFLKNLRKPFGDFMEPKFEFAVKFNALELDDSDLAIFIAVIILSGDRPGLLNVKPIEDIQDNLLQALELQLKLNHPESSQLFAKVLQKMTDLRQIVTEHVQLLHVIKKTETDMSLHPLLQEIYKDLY
smiles,measurement,setting,value
CC(C)(C)c1cc(O)c(C(C)(C)C)cc1O,outcome,[1],inactive
same,outcome,[2],inactive
same,outcome,[3],inactive
same,AC50,[4],160 µM (active)
same,outcome,[5],inactive
same,AC50,[6],100 µM (active)
same,outcome,[7],inactive
same,outcome,[8],inactive
same,outcome,[9],inactive
same,outcome,[10],inactive
same,outcome,[11],inactive
same,outcome,[12],inactive
C=CCOC(=O)c1ccccc1C(=O)OCC=C,outcome,[13],inactive
CC(=O)C(C)=CC1C(C)=CCCC1(C)C (centres undefined),outcome,[13],inactive
